This is a sample that favours compounds with a hit; in the whole collection about 3.1% have one here.
LGR2 inh – Drosophila LGR2 receptor signaling inhibition; HEK293 LGR2, CRE-luciferase, bursicon-stimulated, 4 h; AID 720647; inhibition, % at 9.99 µM; 380,000 tested, 0.35% active;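 active = drop in luminescence signal, shown as inhibition above about 50% in the replicate tests, limit read from the data, passing the limit was not always enough; inconclusive = probably only some replicates passing the limit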;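 also: agonist challenge used bursicon conditioned medium at about half maximal strength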
EWS-Fli block – blocks EWS/Fli oncoprotein-driven transcription; A673 NR0B1-luciferase reporter, viability-normalised; inhibition, % at 12.6 µM; 350,000 tested, 0.67% active; AID 651661;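 active = mean inhibition of at least 50% after viability correction, with every replicate also passing that limit; inconclusive = mean reaches 50% but only one of two replicates passes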;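 also: firefly luciferase signal divided by Alamar Blue viability fluorescence both relative to DMSO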
TWEAK Fn14 block – blocks TWEAK-Fn14 interaction in a reporter cell assay; TWEAK-stimulated Fn14 reporter cells, luciferase luminescence, 8 h; inhibition, % at 10 µM; 360,000 tested, 2% active; AID 1159606; in the data active = inhibition above about 50%
PAX8 reporter – lowers PAX8-driven luciferase in RMG-I cells | 360,000 tested, 1.2% active | inhibition, % at 12.6 µM | AID 652154 | RMG-I TPO-luciferase reporter, SteadyGlo, 24 h;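 active = mean replicate inhibition at least 60% with every replicate also reaching 60%; inconclusive = only one of the two criteria is met; inactive = mean below 60% and not all replicates reaching 60%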;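 also: luciferase light reporting Pax8 driven TPO promoter activity; plate controls were median of neutral control wells for no effect and mitoxantrone controls for full effect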
LMP1 NFkB inh – reduces LMP1-driven NF-kappaB luciferase signal; 350,000 tested, 0.69% active; LMP1-induced NF-kappaB luciferase reporter cells, luminescence; inhibition, % at 12.5 µM; in the data active = inhibition above about 41%; inconclusive = no clear call, values can overlap the other calls;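 also: 0% = neutral control wells and 100% = reference inhibitor control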
TROY signal inh – blocks TROY-dependent signaling in reporter cells | Q293 LMP1-TROYcd NF-kB luciferase reporter, 4 h | inhibition, % at 10 µM | 360,000 tested, 0.98% active;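 active = compounds whose plate-normalised and pattern-corrected inhibition of the luciferase reporter signal at the single screening dose is 50% or more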
The depositor's hits bear a star.

CS(=O)(=O)N1CC2(C1)[C@@H](c1ccccc1)[C@@H](CO)N2CC1CC1 was read as LGR2 inh -1, EWS-Fli block -1 and PAX8 reporter -9.
COc1ccc([C@@H]2C[C@H]3CN(c4ccccc4)C(=O)[C@]34CCCN24)c(OC)c1OC was read as LGR2 inh 3, EWS-Fli block 6, TWEAK Fn14 block -10, PAX8 reporter -15, LMP1 NFkB inh 11 and TROY signal inh 7.
CCn1c(Oc2ccccc2)nc2c1c(=O)n(C)c(=O)n2C was read as LGR2 inh 14, EWS-Fli block -8, TWEAK Fn14 block 33, PAX8 reporter -36, LMP1 NFkB inh 11 and TROY signal inh 10.
Screening CCCCn1cnc2c(c(-c3ccccc3)c(-c3ccccc3)n2Cc2ccco2)c1=N returned EWS-Fli block 46, TWEAK Fn14 block 3, PAX8 reporter 100* and TROY signal inh -7.
For O=C(NCc1cccnc1)/C(=C\c1ccc(-c2ccc(Cl)c(Cl)c2)o1)S(=O)(=O)c1ccccc1 the results were LGR2 inh 103*, EWS-Fli block 40, TWEAK Fn14 block 105*, PAX8 reporter 91*, LMP1 NFkB inh 87* and TROY signal inh 89*.
`COc1ccc(NC(=O)Nc2ccc3c(c2)CC(=O)N([C@@H](C)CO)C[C@H](C)[C@@H](CN(C)Cc2ccc(C(=O)O)cc2)O3)cc1` gave LGR2 inh -36 and EWS-Fli block -53.
`Cn1nnnc1Sc1ncnc2scc(-c3ccsc3)c12` gave LGR2 inh 74*, EWS-Fli block 22, TWEAK Fn14 block 72*, PAX8 reporter 98*, LMP1 NFkB inh 43* and TROY signal inh 33.
`O=C(c1cc(-c2ccc3c(c2)OCO3)on1)N1CCCCC1` gave LGR2 inh 49, EWS-Fli block 48, TWEAK Fn14 block 78*, PAX8 reporter -16, LMP1 NFkB inh 27 and TROY signal inh 48.
`Cc1nnc(N/N=C/c2ccccc2O)n1N` gave LGR2 inh -7, EWS-Fli block 2, TWEAK Fn14 block -5, PAX8 reporter 50, LMP1 NFkB inh 8 and TROY signal inh -17.
For O=C(Nc1ccc2oc(-c3ccccc3F)nc2c1)c1ccc2c(c1)OCCO2 the results were EWS-Fli block -39, TWEAK Fn14 block 72*, LMP1 NFkB inh 1 and TROY signal inh 60*.
COc1ccc(NC(=O)Nc2ccc3c(c2)C(=O)N([C@H](C)CO)C[C@H](C)[C@@H](CN(C)S(C)(=O)=O)OCCCC[C@H](C)O3)cc1 was read as LGR2 inh -3, EWS-Fli block -11 and PAX8 reporter -16.
`CCOC(=O)C1(Cc2cccc(OC)c2)CCCN(C(=O)c2ccc(OC)o2)C1` (stereo not drawn) gave LGR2 inh -56, TWEAK Fn14 block 98*, PAX8 reporter -201, LMP1 NFkB inh -29 and TROY signal inh -96.
For CCCNC(=O)N(C)C[C@@H]1Oc2ncc(C3=CCCC3)cc2C(=O)N([C@H](C)CO)C[C@H]1C the results were LGR2 inh 4, EWS-Fli block -2 and PAX8 reporter -48.
Cc1ccc(-c2ccc([C@H]3[C@@H](CO)N4CCCCN(C(=O)Nc5cccc(F)c5)C[C@H]34)cc2)cc1 was read as LGR2 inh 12, EWS-Fli block 15 and PAX8 reporter 108*.
`COc1ccc(CC(=O)OCC(=O)N2CCN(S(=O)(=O)c3ccc(C)cc3C)CC2)cc1OC` gave LGR2 inh 10, EWS-Fli block 5, TWEAK Fn14 block 10, PAX8 reporter 16, LMP1 NFkB inh 1 and TROY signal inh 7.
Screening COc1ccc(CN(C)C[C@H]2OCCCC[C@@H](C)Oc3ccc(NS(=O)(=O)c4cn(C)cn4)cc3C(=O)N([C@H](C)CO)C[C@H]2C)cc1 returned LGR2 inh 13, EWS-Fli block -1 and PAX8 reporter -5.
Screening COCCN1Cc2cccc(C(=O)Nc3ccc(C)cc3)c2C1=O returned LGR2 inh -3, EWS-Fli block -8, TWEAK Fn14 block -12, PAX8 reporter -1, LMP1 NFkB inh -2 and TROY signal inh -10.
Screening COc1ccc2c3c([nH]c2c1)[C@@H](CO)N(C(=O)c1cccc(F)c1)CC31CCN(C(=O)c2ccccc2)CC1 returned LGR2 inh -27 and EWS-Fli block 2.
`O=C(NCCCl)Nc1cc([N+](=O)[O-])ccc1Cl` gave LGR2 inh 40, EWS-Fli block -2, TWEAK Fn14 block -2, PAX8 reporter -12, LMP1 NFkB inh 13 and TROY signal inh 62*.
For CCN(CC)S(=O)(=O)c1cccc(NC(=O)C(=O)c2c(-c3ccccc3)cc3ccccn23)c1 the results were TWEAK Fn14 block 39, PAX8 reporter 9, LMP1 NFkB inh -3 and TROY signal inh 19.
Screening CC(=O)Nc1cccc(-c2cc(NC=O)c3ncc(-c4cccc(C(C)=O)c4)n3c2)c1 returned LGR2 inh -7, EWS-Fli block 19, TWEAK Fn14 block 32, PAX8 reporter 81* and TROY signal inh 3.
COCCC(=O)N1CCC(Oc2ccc(C(=O)N3CCCC(OC)C3)cc2)CC1 (stereo not drawn) was read as LGR2 inh 2, EWS-Fli block -10, TWEAK Fn14 block -11, PAX8 reporter -18, LMP1 NFkB inh 5 and TROY signal inh -37.
For O=C(C[C@@H]1C=C[C@@H](NC(=O)C2CCOCC2)[C@H](CO)O1)NCc1ccncc1 the results were LGR2 inh 14, EWS-Fli block -2 and PAX8 reporter 7.
`CS(=O)(=O)Nc1ccc2c(c1)[C@@H]1C[C@@H](CC(=O)NCc3ccc(Oc4ccccc4)cc3)O[C@@H](CO)[C@@H]1O2` gave LGR2 inh -28, EWS-Fli block 55* and PAX8 reporter 84*.
For O=C(CSc1ccc(Cl)cc1)NC1CCCc2ccccc21 (stereo not drawn) the results were LGR2 inh -13, EWS-Fli block 6, TWEAK Fn14 block -5, PAX8 reporter 8, LMP1 NFkB inh 3 and TROY signal inh 74*.
Screening COc1ccc(S(=O)(=O)N(C)C[C@@H]2OCCCC[C@@H](C)Oc3ccc(NC(=O)C4CCCCC4)cc3C(=O)N([C@@H](C)CO)C[C@H]2C)cc1 returned LGR2 inh 4, EWS-Fli block -1 and PAX8 reporter 8.
Screening CCCc1nc(NCc2ccco2)c(C#N)c2c1COC(C)(C)C2 returned TWEAK Fn14 block 74* and LMP1 NFkB inh 3.
For Cc1noc(C)c1S(=O)(=O)Nc1ccc2c(c1)C(=O)N([C@@H](C)CO)C[C@H](C)[C@@H](CN(C)C(=O)Nc1ccc(C(F)(F)F)cc1)OCCCC[C@@H](C)O2 the results were LGR2 inh -12, EWS-Fli block 3 and PAX8 reporter 65*.
Screening COc1ccccc1NC(=O)N1CCCCN2[C@H](CO)[C@H](c3ccc(C#CC4CC4)cc3)[C@H]2C1 returned PAX8 reporter -5.
CC1(C)CC(=O)C=C(NC2=CC3OC(c4ccccc4)OCC3OC2=O)C1 (stereo not drawn) was read as LGR2 inh 86*, EWS-Fli block 0, TWEAK Fn14 block 76*, PAX8 reporter inconclusive, LMP1 NFkB inh -24 and TROY signal inh 17.
Screening Cc1ccc(C(=O)NC(=S)Nc2ccccc2C(F)(F)F)cc1 returned LGR2 inh -16, TWEAK Fn14 block 5, LMP1 NFkB inh -10 and TROY signal inh -34.

High-throughput results from PubChem.
